Among all 330,000 compounds or so, about 100 (0.03%) were called active. Inconclusive results (about 1%) are left out. Many of the other results were omitted from the sample, so actives are more common in it than they were. Unmarked numbers belong to inactive results. The call rests on the fitted dose curve; in most records, active means well fitted inhibition curve with a large enough effect; inconclusive means small, poorly fitted or top-dose-only effect; inactive means flat fitted curve, though single readings scatter.
What follows are compounds tested on Chaperonin Mm-Cpn (Methanococcus maripaludis) (assay: Inhibitors of TCP-1 ring complex (TRiC) of Methanococcus maripaludis (MmCpn): qHTS). Conditions: purified Mm-Cpn ATPase, ADP Transcreener TR-FRET; series mostly up to 76.9 µM; activity, negative = inhibition: at the top concentration.
Source text: The eukaryotic chaperonin TRiC (for TCP-1 ring complex) is an essential and conserved chaperone required for the folding and activation of 10-15% of the proteins encoded by the human genome. […] The TRiC complex consist of two stacked 7-9 membered rings, each containing a central cavity. Substrates are folded within the cavity in an ATP-dependent manner. TRiC is a complex of eight different, essential proteins. As each of the genes encoding the eight subunits is essential for cell viability and no protocol has been developed to over-express this enzyme to high levels. That is why several groups studying the TRiC chaperonin have turned to the archaeal homolog of TRiC, Methanococcus maripaludis (Mm-CPN), and have used this enzyme as a model system for the study of the type II chaperonin family. Small molecule inhibitors of the Mm-CPN enzyme would be extremely useful to study the mechanism of chaperonin activity. Importantly, TRiC and Mm-CPN both require ATP hydrolysis for function. Furthermore, the ATP binding sites are highly conserved among these type II chaperonins. This provides us with an easy, well tested and straightforward assay to identify inhibitors of chaperonin activity. The Mm-CPN assay was developed in 1536-well plate format using the HTRF Transcreener ADP assay kit (Cisbio, Bedford, MA). This assay applied the time resolved fluorescence resonance energy transfer (TR-FRET) principle. ATP in the presence of Mm-CPN is converted to ADP + Pi. An antibody labeled with Eu3+-Cryptate specific and bound to ADP labeled with […] (d2) competes with the unlabeled ADP generated by Mm-CPN. The resulting TR-FRET signal is inversely proportional to the concentration of ADP in the sample. In this assay a reduction in TR-FRET signal is observed with ATP turnover. NIH Chemical Genomics Center [NCGC] NIH Molecular Libraries Probe Centers Network [MLPCN] MLPCN Grant: DA030554-01A1 Assay Submitter (PI): Judith Frydman, Stanford University
Purified Mm-CPN was supplied by the laboratory of Dr. Judith Frydman. Protein samples were stored at -80C as single use aliquots. Protein was thawed in ambient temperature water bath and placed on ice once thawed. Buffer was prepared fresh day of screen. The buffer composition below was used to prepare the working solution of the Mm-CPN protein and ATP substrate. The buffer is comprised of 30 mM TRIS pH 7.4, 100mM KCl, 5mM MgCl2, and 1mM DTT. A final concentration of 25nM Mm-CPN and 10uM ATP per well were used in the screen. Instructions according to the manufacturer were followed for the ADP Transcreener kit. Used 1536 well Greiner white, medium binding (MB), solid bottom plates. Plates were read on the PerkinElmer EnVision plate reader using Excitation = 320 nm and Emission = […], 665 nm. Protocol- 1.Dispense 1.5ul per well of working [Mm-CPN] = 50nM (or 75 ng / well) 2.Spin plate at 1000 rpm for 30 seconds 3.23nl of compound transferred per well 4.Incubate at 37degC for 10 minutes 5.Dispense 1.5ul per well of working [ATP] = 20uM 6.Incubate at 37degC for 30 minutes 7.Dispense 3ul per well of Anti-ADP Cryptate / ADP-d2 mix (prepared as instructed by Cisbio) 8.Incubate at ambient for 30 minutes 9.Read using EnVision
Further: nearly all actives have a fitted effect of over 80% in size.
On the % scale 0 is the no-effect control and ±100 the full control effect; potency means the concentration at half of the fitted maximal effect.
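Wherever Potency is given: enzyme at 25 nM with ATP substrate at 10 µM during the reaction.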

First: CCOc1ccc(NC(=O)COC(=O)C2CCC(=O)N2)c([N+](=O)[O-])c1 (stereo not drawn)
Second: COc1ccccc1Oc1ccc(N2CC(C(=O)OCC(=O)c3ccc(F)cc3)CC2=O)cc1 (stereo not drawn)
The “activity, negative = inhibition” value of the first is lower: -2.17% for the first, -1.04% for the second.

First: CN(C(=O)CSc1nnc(C2CC2)n1C)C1CCCc2ccccc21 (stereo not drawn)
Second: CCOC(=O)C1=C(CSc2nnnn2C)N(C)C(=O)NC1c1ccccc1 (stereo not drawn)
The “activity, negative = inhibition” value of the first is higher: 1.32% for the first, -0.436% for the second.

First: C=C(C)c1cccc(C(C)(C)NC(=O)NC2CCCC2)c1
Second: Nc1ccccc1C(=O)NC1CCCCNC1=O (stereo not drawn)
The “activity, negative = inhibition” value of the first is higher: 3.61% for the first, 1.08% for the second.

Compared with CC(=O)NC(NC(=S)Nc1c(C)n(C)n(-c2ccccc2)c1=O)C(Cl)(Cl)Cl (stereo not drawn), COc1ccc(OC)c(S(=O)(=O)N(C)CC(=O)N2CCN(c3ccccc3)CC2)c1 is lower in “activity, negative = inhibition” value: 0.437% for the first, -4.94% for the second.

Going from COc1cccc(NS(=O)(=O)c2ccc(-c3coc(C)n3)cc2)c1 to Cc1nc(-c2ccc(F)cc2)c(CC(=O)Nc2cccc(S(=O)(=O)N3CCOCC3)c2)s1, the “activity, negative = inhibition” value falls from 1.38% to -1.11%.

First: COc1cccc(N2CC(C(=O)NCc3n[nH]c(=O)c4ccccc34)CC2=O)c1 (stereo not drawn)
Second: COc1ccc(F)cc1C(=O)COC(=O)c1n[nH]c(=O)c2ccccc12
The “activity, negative = inhibition” value of the first is higher: 2.26% for the first, -0.0952% for the second.

Compared with CCOC(=O)c1c(N)c(C#N)nn1-c1ccccc1C(=O)OC, CCc1nnc(NC(=O)C2CCN(C(=O)c3ccccc3C)CC2)s1 is higher in “activity, negative = inhibition” value: -12.9% for the first, 0.687% for the second.

First: O=C(c1c(F)cccc1F)N1CCN(c2ncc(Br)cn2)CC1
Second: O=C(CN1CCN(C(=O)c2ccco2)CC1)Nc1ccc(Cl)c(C(F)(F)F)c1
The “activity, negative = inhibition” value of the first is higher: 0.0114% for the first, -2.16% for the second.

Going from Cc1ccccc1NC(=O)CCNS(=O)(=O)c1ccc2[nH]c(=O)oc2c1 to Cc1ccc(S(=O)(=O)N2CCCCC2)cc1NC(=O)CCNC(=O)c1ccccc1, the “activity, negative = inhibition” value rises from -1.52% to 0.79%.

First: CC(C)N(C)C(=O)CCc1nnc(CCc2c[nH]c3ccccc23)o1
Second: CC(C)N(C(=O)Cn1cc(SCC(=O)N2CCCC2)c2ccccc21)C(C)C
The “activity, negative = inhibition” value of the first is lower: -2.91% for the first, 0.718% for the second.

First: O=C(Nc1cccc(C(=O)NC2CC2)c1)c1ccc(F)c(S(=O)(=O)N2CCOCC2)c1
Second: CCn1c(=O)c(=O)n(CC)c2cc(N3CCCCC3)c(NC(=O)c3ccc(Cl)cc3)cc21
The “activity, negative = inhibition” value of the first is higher: 1.05% for the first, -1.8% for the second.

Compared with CC(=O)NC(c1cccs1)c1cc(Br)c2cccnc2c1O (stereo not drawn), Cc1ccc(NC(=O)Nc2cccnc2)cc1 is higher in “activity, negative = inhibition” value: -1.32% for the first, 1.12% for the second.

Going from COc1ccc(-c2[nH]ncc2CN(Cc2nccn2C)C(C)C)cc1F to CCCOC1CCCN(Cc2cn(C)nc2-c2ccccc2F)C1 (stereo not drawn), the “activity, negative = inhibition” value rises from -2.61% to -0.377%.

Compared with COc1ccc(CNC(=O)CN2C(=O)NC3(CCCc4sccc43)C2=O)cc1 (stereo not drawn), COc1ccc([C@H]2CC(=O)C=C(/C=C/c3ccc(Cl)cc3)C2)cc1 is higher in “activity, negative = inhibition” value: -1.41% for the first, -0.334% for the second.

Compared with O=S1(=O)C=C(SCCN2CCCC2)c2ccccc21, O=S1(=O)CCC(NC(=S)SCc2ccccc2Br)C1 (stereo not drawn) is higher in “activity, negative = inhibition” value: 0.155% for the first, 0.837% for the second.

First: CC(C)(C)NC(=O)CN(C(=O)c1ccc(Cl)nc1)c1cccc2ccccc12
Second: Cc1cccc(N(Cc2ccccc2)C(=O)c2ccccc2F)c1
The “activity, negative = inhibition” value of the first is higher: -0.978% for the first, -2.75% for the second.

Compared with CC(C#N)(NC(=O)CN1CCN(S(=O)(=O)c2cc(C(F)(F)F)ccc2Cl)CC1)C1CC1 (stereo not drawn), CC(C)(CNC(=O)Cc1ccc(Cl)cc1Cl)N1CCOCC1 is lower in “activity, negative = inhibition” value: 3.45% for the first, 0.0015% for the second.

Going from Cc1nc(COc2cccc(Cl)c2)sc1C(=O)/C=C/N(C)C to CN(C)CCN=c1cc(-c2ccccc2)oc2ccc(Cl)cc12, the “activity, negative = inhibition” value rises from -24.3% to -2.28%.

First: CC1(C)C/C(=C(/C#N)C(N)=O)CCO1
Second: Cc1ccc(-n2nc(C)c(C(=O)O)c2-n2cccc2)cc1
The “activity, negative = inhibition” value of the first is lower: -0.376% for the first, 2.77% for the second.

Compared with CCCOc1ccc(C(=O)C(CCC(CNCC)C(=O)c2ccc(OCCC)cc2)CNCC)cc1 (stereo not drawn), CCOc1ccc(C(CCc2ccccc2)NC(=O)c2ccc(OC)c(OC)c2)cc1OCC (stereo not drawn) is lower in “activity, negative = inhibition” value: 0.107% for the first, 0.0376% for the second.

First: Cc1ccc(S(=O)(=O)N2CCCC2C(=O)OCc2nc3sc(C)c(C)c3c(=O)[nH]2)cc1 (stereo not drawn)
Second: Cc1ccc(-n2nc3c(=O)n(C(C)C(=O)NCc4ccc5c(c4)OCO5)nc(C)c3c2C)cc1 (stereo not drawn)
The “activity, negative = inhibition” value of the first is higher: 1.1% for the first, -0.0835% for the second.

Compared with Nc1c(Cl)cc(S(N)(=O)=O)cc1S(N)(=O)=O, Nc1ccc(Cl)c(S(=O)(=O)Nc2ccccc2Cl)c1 is higher in “activity, negative = inhibition” value: 0.708% for the first, 1.09% for the second.

Compared with Cc1ccc2nc(SCc3nnc(-c4ccccc4[N+](=O)[O-])o3)c(C#N)cc2c1, Cn1c(=O)c([N+](=O)[O-])c(Oc2ccccc2)c2ccccc21 is lower in “activity, negative = inhibition” value: 0.0284% for the first, -2.22% for the second.

Compared with Cn1c2ccc(F)cc2c2nnc(NN)nc21, CC(OC(=O)Cc1ccc(F)cc1)C(=O)N1CCc2ccccc21 (stereo not drawn) is higher in “activity, negative = inhibition” value: -3.17% for the first, -0.947% for the second.

Compared with Cc1ccc(NC(=O)Cn2cccc2C2=NC(c3ccccc3)CO2)c(C)c1 (stereo not drawn), COC(=O)c1sc2[nH]c(=S)n(N)c(=O)c2c1C is lower in “activity, negative = inhibition” value: -0.418% for the first, -11.1% for the second.

With COCCn1c(SCC(=O)N2CCCCCC2)nc2c(c1=O)SCC2 the “activity, negative = inhibition” value was -22%.

Work on O=C1OC2(CCCCC2)CC2=C1C1O[C@](c3ccsc3)(Cc3ccccc31)O2 yielded an activity, negative = inhibition of -2.46% [at 15.4 µM].

For Cc1ccc(-c2nc(-c3cccnc3)sc2CC(=O)Nc2ccc(C)c(Cl)c2)cc1, the Potency was 28.2 µM (active).
